# Results reported in PubChem BioAssay (NCI).
# Several values for one entry are separate records, joined by “and”; a condition that tells them apart may be missing. Equal values may be shown once. This is part of a sample that, as a whole, favours compounds with a hit. Of some 83,000 tested, about 20% had one in any assay.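 Step 1: grow cells in 96-well plates. Step 2: add test compound at a single concentration. Step 3: incubate 48 h. Step 4: record percent growth.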 A number with no mark means an inactive call. Activity calls are given as the source filed them. Rule for the calls: active = growth percent below 10; inactive = the rest.
# Key:
# Assay in all cases: NCI-60 one-dose screen, 48 h (100 = growth as untreated, 0 = no growth, -100 = all killed)
# Settings in all cases: 10 µM unless noted
# [1] = tested on: DU-145 prostate
# [2] = tested on: K-562 leukemia
# [3] = tested on: MALME-3M melanoma
# [4] = tested on: MDA-MB-231 breast
# [5] = tested on: RXF 393 renal
# [6] = tested on: SF-268 CNS
# [7] = tested on: SF-295 CNS
# [8] = tested on: SF-539 CNS
# [9] = tested on: UACC-257 melanoma
# [10] = tested on: M14 melanoma
# [11] = tested on: HCT-15 colon
# [12] = tested on: HT29 colon
# [13] = tested on: SNB-75 CNS
# [14] = tested on: SNB-19 CNS
# [15] = tested on: PC-3 prostate
# [16] = tested on: SK-MEL-5 melanoma
# [17] = tested on: UACC-62 melanoma
# [18] = tested on: LOX IMVI melanoma
# [19] = tested on: U251 CNS
# [20] = tested on: SK-MEL-28 melanoma
SMILES,growth [1],growth [2],growth [3],growth [4],growth [5],growth [6],growth [7],growth [8],growth [9],growth [10],growth [11],growth [12],growth [13],growth [14],growth [15],growth [16],growth [17],growth [18],growth [19],growth [20]
O=C1c2ccccc2C(=O)N1c1ccccc1,109%,106%,105%,89.7%,112%,108%,94.9%,103%,101%,106%,105%,104%,89.2%,105%,101%,105%,92%,104%,,
O=C(Oc1cccc2cccnc12)c1ccccc1,92.9% and 107%,48.5%,89.8% and 99%,84.5% and 104%,99.5% and 108%,87.1% and 102%,97.5% and 98.7%,97.9% and 106%,86% and 96.8%,83.2% and 96.9%,,87.1% and 99.8%,85.4% and 96.2%,93.7% and 108%,81.1% and 93.8%,105% and 100%,97.6% and 106%,70% and 100%,82.8% and 113%,
COc1ccc(N=N/N=c2\sc3cc(OC)ccc3n2C)cc1,91.8%,80.8%,109%,90.5%,105%,97.6%,83.3%,99.4%,80%,110%,,78.9%,101%,98%,77.9%,84.6%,83.1%,105%,77.7%,94%
Cn1c2ccccc2c2nnc(N/N=C/c3ccccn3)nc21,13.7%,10.2%,-34.1% (active),56.2%,,6.74% (active),-25.3% (active),-35.9% (active),7.22% (active),-42.1% (active),27.6%,37%,31%,26.1%,28.4%,-44.1% (active),-6.2% (active),1.32% (active),14.2%,
CN(C)CCOc1ccc2c(c1)C(=O)/C(=C\c1ncc([N+](=O)[O-])n1C)C2,-37.8% (active),-39.7% (active),-72.7% (active),-21.1% (active),-60.5% (active),-44.4% (active),-12.7% (active),-73.2% (active),-38.6% (active),-67.2% (active),,-32.6% (active),-86.6% (active),-39.2% (active),-11.2% (active),-97.6% (active),-59.7% (active),-41.9% (active),,-71.2% (active)
CCCCCCCCCCCCCCNCc1ccccc1,81%,23.8%,92.6%,54.4%,82.3%,94.7%,97.7%,83.2%,99.4%,81.8%,,26.1%,82.7%,85.6%,81.7%,62.4%,99.1%,53.3%,57.6%,82.4%
CC(=O)Nc1cccc2cc(O)ccc12,118% and 110% and 111%,108% and 113% and 99.7%,101% and 127% and 98.3%,102% and 95.1% and 95.8%,123% and 98% and 105%,111% and 94.6% and 99.6%,84.7% and 130% and 99%,96.4% and 96.8% and 98.5%,123% and 103% and 90.3%,91.7% and 98.2%,,115% and 107% and 95.8%,91.4% and 101% and 75.3%,106% and 94.8%,104% and 96.3% and 80.3%,113% and 117% and 106%,96.3% and 90.9% and 96.9%,104% and 106%,108% and 102% and 101%,110% and 111% and 104%
CCC1OC(OC)C=CC1=O (centres undefined),107%,87.2%,99.9%,106%,113%,108%,98.1%,101%,117%,104%,,113%,95%,91.5%,97.1%,103%,85%,,,
O=C(Nc1ccccc1)c1cc(Cl)ccc1O,83.7%,33.8%,40.3%,70.6%,79.9%,66.5%,73.1%,53.2%,14.9%,50.9%,,89%,64%,41.3%,,7.81% (active),34.1%,,,
CC1OC(OC2C(OC3CCC4(C)C(CCC5(C)C4CC=C4C6CC(C)(C)CCC6(CO)C(O)CC45C)C3(C)C)OC(C(=O)O)C(OC3OC(COC4OC(CO)C(O)C(O)C4O)C(O)C(O)C3O)C2O)C(O)C(O)C1O (centres undefined),7.81% (active),-30.8% (active),-73% (active),-86.1% (active),-51.2% (active),1.99% (active),-85.2% (active),-84.5% (active),-49.3% (active),-67.4% (active),,-44.6% (active),-84.1% (active),-87.6% (active),-74.3% (active),-94.3% (active),-69.7% (active),-69.9% (active),,-79% (active)
O=[N+]([O-])c1ccc(N=Nc2ccc(O)cc2O)cc1,83.2%,20.6%,72.5%,47.4%,20.6%,78%,50.6%,37.7%,43.7%,51.3%,,75.7%,70.3%,53.7%,32.1%,43.3%,36.4%,51.8%,38.4%,44.2%
Cc1c2ccccc2c(C)c2c1ccc1ccccc12,97.5%,85.1%,88.8%,89.8%,96.3%,98.5%,96.9%,92.3%,94.7%,86.8%,,92.9%,88.1%,103%,,93.1%,80.5%,64.3%,94.5%,92.8%
CC(=O)C(=Cc1ccc(C=C(C(C)=O)C(C)=O)cc1)C(C)=O,23.6%,2.87% (active),-18.6% (active),-3.61% (active),-58.5% (active),19.7%,86.4%,-1.57% (active),19.1%,4.86% (active),,-60.5% (active),73.1%,19.1%,,72.8%,-41.6% (active),-97.8% (active),-23.7% (active),-34.8% (active)
O=C(/C=C/c1cccc(Cl)c1)c1ccccc1,101% and 87.6%,28.7% and 46.5%,104%,105% and 89.2%,85.4%,99.9% and 98.4%,93.9% and 95.8%,105% and 97.9%,100% and 94.4%,86.8% and 83%,,95.2% and 32.4%,104% and 95.2%,89.3% and 76.4%,96% and 88.8%,94% and 93.4%,81.5%,,,
